# Measurements published in PubChem BioAssay AID1159580 (chemical genetic matrix, 2015).
# About 2,000 (36%) of roughly 5,500 compounds were called active. Not shown: some 18% with an inconclusive outcome. The list shows a part of the results. Values without a mark were called inactive. No stated cut-off is given here; in the data, active means normalized growth mostly below about 0.91 (no sharp cut-off); inconclusive means no clear call, values can overlap the other calls; inactive means mostly above about 0.92.
# Experiment: chemical genetic growth profiling, strain panel (AID 1159580);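 further: tested at 20 µM; growth read once vehicle control cultures reached saturation at 30 °C; 1 = growth at the plate median or of vehicle wells; lower values mean less growth of the strain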
# Details: growth OD
# [1] = S. cerevisiae deletion strains, locus YAL013W, strain DEP1, hits give low values
# [2] = S. cerevisiae deletion strains, locus YBR229C, strain ROT2, hits give low values
# [3] = S. cerevisiae deletion strains, locus YDL101C, strain DUN1, hits give low values
# [4] = S. cerevisiae deletion strains, locus YDL134C, strain PPH21, hits give low values
# [5] = S. cerevisiae deletion strains, locus YDR150W, strain NUM1, hits give low values
# [6] = S. cerevisiae deletion strains, locus YEL061C, strain CIN8, hits give low values
# [7] = S. cerevisiae deletion strains, locus YGR078C, strain PAC10, hits give low values
# [8] = S. cerevisiae deletion strains, locus YGR229C, strain SMI1, hits give low values
# [9] = S. cerevisiae deletion strains, locus YHR030C, strain SLT2, hits give low values
# [10] = S. cerevisiae deletion strains, locus YHR087W, strain rtc3, hits give low values
# [11] = S. cerevisiae deletion strains, locus YJR043C, strain POL32, hits give low values
# [12] = S. cerevisiae deletion strains, locus YJR075W, strain HOC1, hits give low values
# [13] = S. cerevisiae deletion strains, locus YKL190W, strain CNB1, hits give low values
# [14] = S. cerevisiae deletion strains, locus YLR039C, strain RIC1, hits give low values
# [15] = S. cerevisiae deletion strains, locus YLR058C, strain SHM2 (second series), hits give low values
# [16] = S. cerevisiae deletion strains, locus YLR085C, strain ARP6, hits give low values
# [17] = S. cerevisiae deletion strains, locus YLR262C, strain YPT6, hits give low values
# [18] = S. cerevisiae deletion strains, locus YML094W, strain GIM5, hits give low values
# [19] = S. cerevisiae deletion strains, locus YMR219W, strain ESC1, hits give low values
# [20] = S. cerevisiae deletion strains, locus YMR263W, strain SAP30, hits give low values
# [21] = S. cerevisiae deletion strains, locus YMR307W, strain GAS1, hits give low values
# [22] = S. cerevisiae deletion strains, locus YNL153C, strain GIM3, hits give low values
# [23] = S. cerevisiae deletion strains, locus YNL298W, strain CLA4 (second series), hits give low values
# [24] = S. cerevisiae deletion strains, locus YNL322C, strain KRE1, hits give low values
# [25] = S. cerevisiae deletion strains, locus YNR030W, strain Alg12, hits give low values
# [26] = S. cerevisiae deletion strains, locus YPL055C, strain LGE1, hits give low values
# [27] = S. cerevisiae deletion strains, locus YPL241C, strain CIN2, hits give low values
# [28] = S. cerevisiae deletion strains, locus YPR135W, strain CTF4, hits give low values
# [29] = S. cerevisiae strains, strain wild type, hits give low values
# [30] = S. cerevisiae deletion strains, locus YCL061C, strain MRC1, hits give low values
# [31] = S. cerevisiae deletion strains, locus YNL128W, strain TEP1, hits give low values
# [32] = S. cerevisiae deletion strains, locus YOL006C, strain TOP1, hits give low values
# [33] = S. cerevisiae deletion strains, locus YJL187C, strain SWE1, hits give low values
structure (smiles),measurement,setting,value
N#CCC(=O)N(Cc1ccccc1F)C(=O)NC1CCCCC1,normalized growth,[1],0.993
same,normalized growth,[2],1.01
same,normalized growth,[3],0.994
same,normalized growth,[4],0.98
same,normalized growth,[5],0.997
same,normalized growth,[6],1
same,normalized growth,[7],0.994
same,normalized growth,[8],0.987
same,normalized growth,[9],0.957
same,normalized growth,[10],0.974
same,normalized growth,[11],0.994
same,normalized growth,[12],0.963
same,normalized growth,[13],1
same,normalized growth,[14],0.915
same,normalized growth,[15],1
same,normalized growth,[16],0.989
same,normalized growth,[17],0.935
same,normalized growth,[18],0.996
same,normalized growth,[19],0.998
same,normalized growth,[20],1
same,normalized growth,[21],0.913
same,normalized growth,[22],0.988
same,normalized growth,[23],1.01
same,normalized growth,[24],1.01
same,normalized growth,[25],0.986
same,normalized growth,[26],1.01
same,normalized growth,[27],0.994
same,normalized growth,[28],0.866
same,normalized growth,[29],0.997
COC(=O)c1cccc([N+](=O)[O-])c1-c1c(C(=O)OC)cccc1[N+](=O)[O-],normalized growth,[1],0.995
same,normalized growth,[2],1.01
same,normalized growth,[30],1.03
same,normalized growth,[3],1.03
same,normalized growth,[5],1.02
same,normalized growth,[6],0.983
same,normalized growth,[7],1.03
same,normalized growth,[9],1.06
same,normalized growth,[10],0.997
same,normalized growth,[11],1.01
same,normalized growth,[12],0.981
same,normalized growth,[14],0.994
same,normalized growth,[15],0.999
same,normalized growth,[16],1.03
same,normalized growth,[17],0.97
same,normalized growth,[18],0.988
same,normalized growth,[19],0.99
same,normalized growth,[20],1.03
same,normalized growth,[21],0.971
same,normalized growth,[31],0.999
same,normalized growth,[22],1.03
same,normalized growth,[23],1.02
same,normalized growth,[24],1
same,normalized growth,[25],1.03
same,normalized growth,[32],1.08
same,normalized growth,[26],0.974
same,normalized growth,[27],1
same,normalized growth,[28],1.06
same,normalized growth,[29],1.02
O=C(O)c1cccc([N+](=O)[O-])c1C(=O)Nc1ccc(F)cc1,normalized growth,[1],1.01
same,normalized growth,[2],0.996
same,normalized growth,[30],1.01
same,normalized growth,[3],1.01
same,normalized growth,[5],1.03
same,normalized growth,[6],0.98
same,normalized growth,[7],1.01
same,normalized growth,[9],1.1
same,normalized growth,[10],0.965
same,normalized growth,[11],1
same,normalized growth,[12],1.01
same,normalized growth,[13],0.986
same,normalized growth,[14],1.22 [resistant] (active)
same,normalized growth,[15],0.991
same,normalized growth,[16],1
same,normalized growth,[17],1.19 [resistant] (active)
same,normalized growth,[18],1.01
same,normalized growth,[19],0.998
same,normalized growth,[20],0.996
same,normalized growth,[21],0.932
same,normalized growth,[31],0.984
same,normalized growth,[22],1.01
same,normalized growth,[23],0.97
same,normalized growth,[24],1.02
same,normalized growth,[25],0.996
same,normalized growth,[26],0.979
same,normalized growth,[27],1.04
same,normalized growth,[28],1.04
CC(C)(C)c1cc(C(=O)NN)n[nH]1,normalized growth,[1],1.01
same,normalized growth,[2],1.01
same,normalized growth,[3],0.973
same,normalized growth,[5],0.995
same,normalized growth,[6],1.01
same,normalized growth,[7],0.996
same,normalized growth,[8],1
same,normalized growth,[9],1.06
same,normalized growth,[10],1
same,normalized growth,[33],0.988
same,normalized growth,[11],0.997
same,normalized growth,[12],0.979
same,normalized growth,[14],1.08
same,normalized growth,[15],0.995
same,normalized growth,[16],1.15
same,normalized growth,[17],1.04
same,normalized growth,[18],1.04
same,normalized growth,[19],1
same,normalized growth,[20],0.984
same,normalized growth,[21],1
same,normalized growth,[22],0.991
same,normalized growth,[23],1.01
same,normalized growth,[24],0.997
same,normalized growth,[25],1
same,normalized growth,[32],1.09
same,normalized growth,[26],1.04
same,normalized growth,[27],0.953
same,normalized growth,[28],1.21
same,normalized growth,[29],1.01
Cc1cccc(NC(=O)c2ccccc2)c1,normalized growth,[1],0.961
same,normalized growth,[2],0.958
same,normalized growth,[3],0.991
same,normalized growth,[5],0.974
same,normalized growth,[6],0.945
same,normalized growth,[7],0.951
same,normalized growth,[8],0.977
same,normalized growth,[9],0.827
same,normalized growth,[10],0.937
same,normalized growth,[33],0.946
same,normalized growth,[11],0.952
same,normalized growth,[12],0.913
same,normalized growth,[13],0.988
same,normalized growth,[14],0.809
same,normalized growth,[15],0.981
same,normalized growth,[16],0.897
same,normalized growth,[17],0.854
same,normalized growth,[18],0.924
same,normalized growth,[19],0.967
same,normalized growth,[20],0.973
same,normalized growth,[31],0.992
same,normalized growth,[22],0.973
same,normalized growth,[23],0.887
same,normalized growth,[24],0.98
same,normalized growth,[25],0.951
same,normalized growth,[26],0.971
same,normalized growth,[27],0.91
same,normalized growth,[28],0.798
O=C(Nc1cc(-c2ccccc2)[nH]n1)c1ccccc1,normalized growth,[1],0.938
same,normalized growth,[2],0.947
same,normalized growth,[3],0.935
same,normalized growth,[4],0.923
same,normalized growth,[5],1.03
same,normalized growth,[6],0.867 (active)
same,normalized growth,[7],0.936
same,normalized growth,[9],0.619 (active)
same,normalized growth,[10],0.913
same,normalized growth,[11],0.919 (active)
same,normalized growth,[12],0.902
same,normalized growth,[13],0.89 (active)
same,normalized growth,[14],0.719 (active)
same,normalized growth,[15],0.982
same,normalized growth,[16],0.634 (active)
same,normalized growth,[17],0.79 (active)
same,normalized growth,[18],0.888
same,normalized growth,[19],0.968
same,normalized growth,[21],0.492 (active)
same,normalized growth,[31],0.973
same,normalized growth,[22],0.946
same,normalized growth,[23],0.844
same,normalized growth,[24],0.988
same,normalized growth,[25],0.867 (active)
same,normalized growth,[32],0.63 (active)
same,normalized growth,[26],0.907
same,normalized growth,[27],0.865
same,normalized growth,[28],0.488 (active)
